# From PubChem BioAssay (Tox21)
# Values without a mark were called inactive. Records with an inconclusive call do not appear. A call without a number means that no potency is given here. Activity calls are given as the source filed them. Calls follow the shape of the dose curve; as a rule, active = well fitted curve in the direction sought with a large enough effect in the repeat runs; inconclusive = weak or mixed curves; inactive = no such curve, though single readings can be large; an effect the other way counts as inactive or inconclusive.
# Experiments:
# [1] = A CellTox Green Cytotoxicity Assay to monitor cytotoxicity in HEK293 cells - 40 hour (AID 1224871); also: nearly all actives have a fitted effect of over 45% in size; also: potency is read from the fitted curve at half-maximal effect
# Method in brief: (§1)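 Fluorescence from a DNA-binding dye excluded by viable cells was measured repeatedly in the same HEK293 wells (600 cells/well) during continuous compound exposure at 37 C. Each assay gives one read point: 0, 8, 16, 24, 32 or 40 h.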
# [2] = qHTS RealTime-Glo MT Cell Viability Assay in HEK293 cells - 16 hour (AID 1224872); also: top concentration of the series differs between compounds; nearly all actives have a fitted effect of over 50% in size
# Method in brief: (§2)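 HEK293 cells were seeded at 600 cells/well together with NanoLuc luciferase and cell-permeant prosubstrate, preincubated 5 h at 37 C/5% CO2, then given compound in DMSO by pintool. Luminescence from viable-cell prosubstrate reduction was read repeatedly over 40 h.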
# [3] = qHTS RealTime-Glo MT Cell Viability Assay in HepG2 cells - 8 hour (AID 1224873); also: nearly all actives have a fitted effect of over 55% in size
# Method in brief: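 HepG2 cells mixed with RealTime-Glo MT reagents (NanoLuc plus cell-permeant prosubstrate) were seeded at 600 cells/well, incubated 5 h at 37 C/5% CO2, then pinned with compounds in DMSO; nonlytic luminescence tracked viability during 40 h treatment.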
# [4] = qHTS RealTime-Glo MT Cell Viability Assay in HEK293 cells - 40 hour (AID 1224874); settings: RealTime-Glo luminescence; max response: hits give low values; also: nearly all actives have a fitted effect of over 50% in size
# Method in brief: (§3)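 Luminescence, which tracks viable cell number through reduction of the prosubstrate to a NanoLuc substrate, was read over continuous 37 C culture. Cells (600/well) were premixed with reagent and rested 5 h before 23 nL of compound in DMSO was pinned.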
# [5] = A CellTox Green Cytotoxicity Assay to monitor cytotoxicity in HEK293 cells - 24 hour (AID 1224875); also: nearly all actives have a fitted effect of over 45% in size; also: potency is read from the fitted curve at half-maximal effect; as to activity change: series mostly up to about 77 µM
# Method in brief: as §1
# [6] = A CellTox Green Cytotoxicity Assay to monitor cytotoxicity in HepG2 cells - 16 hour (AID 1224876); also: nearly all actives have a fitted effect of over 45% in size; also: potency is read from the fitted curve at half-maximal effect
# Method in brief: (§4)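 Real-time cytotoxicity: fluorescence of a cell-impermeant cyanine dye binding DNA of dead HepG2 cells, measured repeatedly (0–40 h) during compound exposure at 37 C. Cells seeded 600/well with reagent, dosed after 5 h.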
# [7] = qHTS RealTime-Glo MT Cell Viability Assay in HepG2 cells - 32 hour (AID 1224877); also: nearly all actives have a fitted effect of over 55% in size
# Method in brief: (§5)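 HepG2 cells were seeded at 600 cells/well together with NanoLuc luciferase and a cell-permeant prosubstrate, preincubated 5 h at 37 C/5% CO2, then pin-dosed with compounds in DMSO. Nonlytic luminescence from viable cells was read at each time point.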
# [8] = A CellTox Green Cytotoxicity Assay to monitor cytotoxicity in HepG2 cells - 24 hour (AID 1224878); also: nearly all actives have a fitted effect of over 45% in size; also: potency is read from the fitted curve at half-maximal effect
# Method in brief: as §4
# [9] = A CellTox Green Cytotoxicity Assay to monitor cytotoxicity in HepG2 cells - 40 hour (AID 1224879); also: nearly all actives have a fitted effect of over 40% in size; also: potency is read from the fitted curve at half-maximal effect
# Method in brief: as §4
# [10] = A CellTox Green Cytotoxicity Assay to monitor cytotoxicity in HEK293 cells - 32 hour (AID 1224881); also: nearly all actives have a fitted effect of over 40% in size; also: potency is read from the fitted curve at half-maximal effect
# Method in brief: as §1
# [11] = A CellTox Green Cytotoxicity Assay to monitor cytotoxicity in HepG2 cells - 0 hour (AID 1224882); also: nearly all actives have a fitted effect of over 35% in size; also: potency is read from the fitted curve at half-maximal effect
# Method in brief: as §4
# [12] = A CellTox Green Cytotoxicity Assay to monitor cytotoxicity in HepG2 cells - 32 hour (AID 1224883); also: nearly all actives have a fitted effect of over 50% in size; also: potency is read from the fitted curve at half-maximal effect
# Method in brief: as §4
# [13] = A CellTox Green Cytotoxicity Assay to monitor cytotoxicity in HEK293 cells - 8 hour (AID 1224884); also: nearly all actives have a fitted effect of over 35% in size; also: potency is read from the fitted curve at half-maximal effect
# Method in brief: as §1
# [14] = qHTS RealTime-Glo MT Cell Viability Assay in HepG2 cells - 16 hour (AID 1224885); also: nearly all actives have a fitted effect of over 50% in size
# Method in brief: as §5
# [15] = qHTS RealTime-Glo MT Cell Viability Assay in HEK293 cells - 24 hour (AID 1224886)
# Method in brief: as §2
# [16] = qHTS RealTime-Glo MT Cell Viability Assay in HEK293 cells - 8 hour (AID 1224887)
# Method in brief: as §3
# [17] = A CellTox Green Cytotoxicity Assay to monitor cytotoxicity in HEK293 cells - 16 hour (AID 1224888); also: nearly all actives have a fitted effect of over 35% in size; also: potency is read from the fitted curve at half-maximal effect
# Method in brief: as §1
# [18] = qHTS RealTime-Glo MT Cell Viability Assay in HepG2 cells - 0 hour (AID 1224889); also: nearly all actives have a fitted effect of over 50% in size
# Method in brief: as §5
# [19] = A CellTox Green Cytotoxicity Assay to monitor cytotoxicity in HepG2 cells - 8 hour (AID 1224890); also: nearly all actives have a fitted effect of over 45% in size
# Method in brief: as §4
# [20] = qHTS RealTime-Glo MT Cell Viability Assay in HEK293 cells - 0 hour (AID 1224880)
# Method in brief: as §3
compound,measurement,setting,value
CCC(C)S (stereo not given),cytotoxicity increase,[1],-0.869% [at 2.72 µM]
same,"activity change, negative = cytotoxicity",[2],0.797% [at 2.72 µM]
same,"viability change, negative = cytotoxic",[3],0.999% [at 2.72 µM]
same,max response,[4],2.1%
same,activity change,[5],"2.02% [at 2.72 µM, hits give high values]"
same,cytotoxicity increase,[6],0.507% [at 2.72 µM]
same,"activity change, negative = cytotoxic",[7],-0.778% [at 2.72 µM]
same,cytotoxicity,[8],1.18% [at 2.72 µM]
same,cytotoxicity increase,[9],-0.0934% [at 2.72 µM]
same,cytotoxicity increase,[10],1.61% [at 2.72 µM]
same,cytotoxicity,[11],-2.37% [at 2.72 µM]
same,cytotoxicity increase,[12],1.17% [at 2.72 µM]
same,cytotoxicity increase,[13],0.141% [at 2.72 µM]
same,"activity change, negative = cytotoxic",[14],-0.5% [at 2.72 µM]
same,"activity change, negative = cytotoxicity",[15],1.35% [at 2.72 µM]
same,"activity change, negative = cytotoxicity",[16],2.1% [at 2.72 µM]
same,activity change,[17],"1.7% [at 2.72 µM, hits give high values]"
same,"activity change, negative = cytotoxicity",[18],5.41% [at 2.72 µM]
same,cytotoxicity increase,[19],-0.336% [at 2.72 µM]
Cc1sccc1Br,Potency,[1],inactive
same,Potency,[2],inactive
same,Potency,[3],inactive
same,max response,[4],6.36%
same,Potency,[5],inactive
same,Potency,[6],inactive
same,Potency,[8],inactive
same,Potency,[9],inactive
same,Potency,[20],inactive
same,Potency,[10],inactive
same,Potency,[11],inactive
same,Potency,[12],inactive
same,Potency,[13],inactive
same,Potency,[15],inactive
same,Potency,[16],inactive
same,Potency,[17],inactive
same,Potency,[18],inactive
CCn1ccnc1CC1COc2ccccc2O1 (stereo not given),Potency,[1],inactive
same,Potency,[2],inactive
same,Potency,[3],inactive
same,max response,[4],-26.6%
same,Potency,[5],inactive
same,Potency,[6],inactive
same,Potency,[8],inactive
same,Potency,[9],inactive
same,Potency,[20],inactive
same,Potency,[10],inactive
same,Potency,[11],inactive
same,Potency,[12],inactive
same,Potency,[13],inactive
same,Potency,[14],inactive
same,Potency,[15],inactive
same,Potency,[16],inactive
same,Potency,[17],inactive
same,Potency,[18],inactive
same,Potency,[19],inactive
c1ccc(CC2=NCCN2)cc1,Potency,[1],inactive
same,Potency,[2],inactive
same,Potency,[3],inactive
same,max response,[4],-5.85%
same,Potency,[5],inactive
same,Potency,[6],inactive
same,Potency,[7],inactive
same,Potency,[8],inactive
same,Potency,[9],inactive
same,Potency,[10],inactive
same,Potency,[11],inactive
same,Potency,[12],inactive
same,Potency,[13],inactive
same,Potency,[14],inactive
same,Potency,[15],inactive
same,Potency,[16],inactive
same,Potency,[17],inactive
same,Potency,[18],inactive
same,Potency,[19],inactive
CN(C)CCCSc1ccccc1NC(=O)/C=C/c1ccccc1,Potency,[1],19 µM (active)
same,Potency,[2],inactive
same,Potency,[3],inactive
same,max response,[4],-11.2%
same,Potency,[5],19 µM (active)
same,Potency,[6],21.3 µM (active)
same,Potency,[7],inactive
same,Potency,[8],19 µM (active)
same,Potency,[9],19 µM (active)
same,Potency,[10],19 µM (active)
same,Potency,[11],19 µM (active)
same,Potency,[12],19 µM (active)
same,Potency,[13],16.9 µM (active)
same,Potency,[14],inactive
same,Potency,[15],inactive
same,Potency,[16],inactive
same,Potency,[17],16.9 µM (active)
same,Potency,[18],inactive
Cn1cc(S(C)=O)c(=O)c2ccc(F)cc21 (stereo not given),Potency,[1],inactive
same,Potency,[2],inactive
same,Potency,[3],inactive
same,max response,[4],-13.8%
same,Potency,[5],inactive
same,Potency,[6],inactive
same,Potency,[7],inactive
same,Potency,[8],inactive
same,Potency,[9],inactive
same,Potency,[11],inactive
same,Potency,[12],inactive
same,Potency,[13],inactive
same,Potency,[14],inactive
same,Potency,[15],inactive
same,Potency,[16],inactive
same,Potency,[17],inactive
same,Potency,[18],inactive
same,Potency,[19],inactive
COc1ccc2c(c1)CCCC2=O,Potency,[1],inactive
same,Potency,[2],inactive
same,Potency,[3],inactive
same,max response,[4],0.353%
same,Potency,[5],inactive
same,Potency,[6],inactive
same,Potency,[8],inactive
same,Potency,[9],inactive
same,Potency,[20],inactive
same,Potency,[10],inactive
same,Potency,[11],inactive
same,Potency,[12],inactive
same,Potency,[13],inactive
same,Potency,[14],inactive
same,Potency,[15],inactive
same,Potency,[16],inactive
same,Potency,[17],inactive
same,Potency,[18],inactive
same,Potency,[19],inactive
CCCN1CCCC[C@H]1C(=O)Nc1c(C)cccc1C,Potency,[1],inactive
same,Potency,[2],inactive
same,Potency,[3],inactive
same,max response,[4],3.8%
same,Potency,[5],inactive
same,Potency,[6],inactive
same,Potency,[7],inactive
same,Potency,[8],inactive
same,Potency,[20],inactive
same,Potency,[10],inactive
same,Potency,[11],inactive
same,Potency,[12],inactive
same,Potency,[13],inactive
same,Potency,[14],inactive
same,Potency,[15],inactive
same,Potency,[16],inactive
same,Potency,[17],inactive
same,Potency,[18],inactive
same,Potency,[19],inactive
C/C=C(\C)C#N,Potency,[1],inactive
same,Potency,[2],inactive
same,Potency,[3],inactive
same,max response,[4],-3.01%
same,Potency,[5],inactive
same,Potency,[6],inactive
same,Potency,[7],inactive
same,Potency,[8],inactive
same,Potency,[9],inactive
same,Potency,[10],inactive
same,Potency,[11],inactive
same,Potency,[12],inactive
same,Potency,[13],inactive
same,Potency,[15],inactive
same,Potency,[16],inactive
same,Potency,[17],inactive
same,Potency,[18],inactive
same,Potency,[19],inactive
CCOC(=O)[C@H](CCc1ccccc1)N[C@@H](C)C(=O)N1[C@H](C(=O)O)C[C@@H]2CCC[C@@H]21,Potency,[1],inactive
same,Potency,[2],inactive
same,Potency,[3],inactive
same,max response,[4],6.09%
same,Potency,[5],inactive
same,Potency,[6],inactive
same,Potency,[7],inactive
same,Potency,[8],inactive
same,Potency,[9],inactive
same,Potency,[10],inactive
same,Potency,[11],inactive
same,Potency,[12],inactive
same,Potency,[13],inactive
same,Potency,[14],inactive
same,Potency,[15],inactive
same,Potency,[16],inactive
same,Potency,[17],inactive
same,Potency,[18],inactive
same,Potency,[19],inactive
